Assay outcomes as filed in PubChem.
Ba CapD inh – blocks the Bacillus anthracis CapD enzyme | purified CapD enzyme, fluorescence intensity read-out; stronger effect = lower value | z-score (no concentration beside the values) | 140,000 compounds, 0.23% hits | AID 492967; in the data active = z-score mostly below about -2.9, no sharp cut-off; inactive = mostly above about -1.9
A number is an active result; – = inactive. The entries come from a sample that favours hits as a whole.

SMILES | Ba CapD inh
FC(F)(F)c1cc(C(F)(F)F)c2ccc(N3CCOCC3)nc2n1 | –
O=[N+]([O-])c1cc(C(F)(F)F)ccc1Sc1nnc(-c2cccs2)n1-c1cc(C(F)(F)F)cc(C(F)(F)F)c1 | –
CCc1ccccc1N(C)S(=O)(=O)c1c(C)noc1/C=C/N1CCOCC1 | –
CC1CCCCN1C(=O)Cn1ncc2c1-c1ccccc1OC2 (stereo unspecified) | -4
O=C(c1cccs1)c1cccs1 | –
N=C1S/C(=C/c2ccco2)C(=O)N1c1nccs1 | -4.3
O=C(N/N=C/c1ccccc1)c1ccc(OCc2ccc(Cl)c(Cl)c2)cc1 | –
CCCn1cnc2c(N)c(C)c(C)cc21 | –
COCCNC(=S)c1ccc(N(C)C)cc1 | -4.9
C=CCSc1nc(-c2cccs2)cc(-c2ccccc2)c1C#N | –
O=C(Nn1c(-c2cccs2)nc2ccccc2c1=O)c1cc2ccccc2oc1=O | –
Cc1cccc(/C=C2\Sc3ccc(C(=O)NCCC(C)C)cc3N(C)C2=O)c1 | –
O=C(c1ccc(F)cc1)c1cnc(Nc2ccc(Cl)c(Cl)c2)s1 | –
O=C1NC(=O)C2C1Sc1[nH]c(=O)sc1C2c1ccco1 (stereo unspecified) | -4.1
O=C(O)C1Sc2[nH]c(=O)sc2C2c3ccc(O)cc3OC(=O)C12 (stereo unspecified) | -8.8
CN(C)/C=C/C(=O)c1ccc(S(=O)(=O)c2ccccc2)cc1 | –
CSc1nsc2nc(=O)c(/C=C3\C=CC(=O)C(O)=C3)c(N)n12 | -4.5
CCN1CCN(C(c2cccs2)C(C)NC(=O)Cc2cccs2)CC1 (stereo unspecified) | –
O=c1oc(-c2ccco2)ns1 | -8.5
CC(C)OCc1cc(CN2CCN(C)CC2)c(O)c2ncccc12 | –
CC1CC(=O)Nc2ccccc2N1C=O (stereo unspecified) | –
Clc1cccc(-n2cc(-c3ccccc3)c3c(NCc4ccccn4)ncnc32)c1 | –
CSc1nc(-c2ccccc2)nc(Sc2ccccc2)c1C#N | –
CCOc1ccc(NC(=S)NCCCn2ccnc2)cc1 | –
CCCN1C(=O)c2ccccc2C(C(=O)O)C1c1ccc(OC)cc1 (stereo unspecified) | –
SMILES | Ba CapD inh
Cc1cc(N2C(=O)NC(=O)/C(=C\C=C\c3ccco3)C2=O)ccc1Br | –
CCOC(=O)c1c(NC(=O)c2ccc(Cl)cc2Cl)sc(C(=O)Nc2ccccc2C)c1C | –
CN(c1ncc(C(F)(F)F)cc1Cl)N1C(=O)C2C3C=CC(C3)C2C1=O (stereo unspecified) | –
COc1cc(/C=C2\C(=O)NC(=O)N(c3ccc(Br)c(C)c3)C2=O)cc(OC)c1O | –
COc1ccc(-n2nc3c(c2NC(=O)c2ccccc2C(F)(F)F)CSC3)cc1 | –
Cc1ccc2c(c1)C(c1ccc(Cl)cc1Cl)CC(=O)N2 (stereo unspecified) | –
O=C1NC(=Nc2ccccc2Cl)S/C1=C\c1ccc(O)c([N+](=O)[O-])c1 | –
CCN1C(=O)NC(=O)/C(=C\c2cn(CC(=O)NCC3CCCO3)c3ccccc23)C1=O (stereo unspecified) | –
CCOc1ccccc1NC(=O)CC1SC(N)=NC1=O (stereo unspecified) | –
Cn1c(SCC(=O)OCC(=O)c2ccc(Br)cc2)nc2c1c(=O)[nH]c(=O)n2C | –
N=C1S/C(=C\c2ccc(-c3ccccc3F)o2)C(=O)N1c1nccs1 | –
N#Cc1c(-c2cccs2)[nH]c(=S)[nH]c1=O | –
Cc1cc(-n2c(C)ccc2C)no1 | –
Fc1ccccc1C1N(Cc2ccccc2)CCCN1Cc1ccccc1 | –
CN(C)/C=C/C(=O)c1ccc2c(c1)CCO2 | -6.1
O=C1Nc2ccc(Br)cc2C1=Nc1ccc(Cl)cc1 | –
CCn1c(CCc2ccccc2)nnc1SCC(N)=O | –
CCN(c1ccccc1)c1cc(N(C)C)c2nonc2c1[N+](=O)[O-] | –
CC(=O)N1C(=O)/C(=C\C(=O)c2ccc(C)cc2)c2ccccc21 | –
C[n+]1c(/C=C/Nc2ccccc2)sc2ccccc21 | -4.4
O=C(CCSc1cccs1)Nc1cccnc1 | –
Cc1c(C(N)=O)sc(C(N)=O)c1C | –
COc1cccc(NC(=O)C(C)N(c2ccccc2)S(C)(=O)=O)c1 (stereo unspecified) | –
CCOC(=O)c1c(CNc2cccc(Cl)c2)n(-c2ccccc2)c2cc(Br)c(OC)cc12 | –
CCOC(=O)c1[nH]c(C)c(CN(Cc2ccccc2)S(=O)(=O)CC)c1C | –
SMILES | Ba CapD inh
CN(C)/C=C/C(=O)c1ccsc1 | -6.3
CCOC(=O)c1cc2cccc(NC(=O)c3ccccc3S(C)(=O)=O)c2[nH]1 | –
O=C(O)/C=C\C(=O)Nc1ccccc1C(=O)O | –
Cc1ccc(/C=C2\N=C(c3ccc(C4=N/C(=C\c5ccc(C)o5)C(=O)O4)cc3)OC2=O)o1 | –
Fc1cccc(-c2csc(-c3ccno3)n2)c1 | –
OCCNc1ncnc2sc3c(c12)CCCC3 | –
Oc1ccc(CN2CCOCC2)c2cccnc12 | –
CCCC(=O)Oc1ccc(N(C(=O)CCC)S(=O)(=O)c2ccccc2)cc1 | –
Cc1csc(C(=O)NNC(=O)OCCc2ccc(Cl)cc2Cl)c1-n1cccc1 | –
Cc1nn(CC(=O)NCc2ccc3c(c2)OCO3)c(=O)c2c1sc1ccccc12 | –
Cc1ccc(OC(=O)OCSc2nn[nH]n2)cc1 | -7.1
CCOC(=O)c1sc2nc(SCC#N)n(Cc3ccco3)c(=O)c2c1C | –
CCCNC(=O)Cn1nc(C)c2sc3ccccc3c2c1=O | -5.8
O=C1/C(=C\c2ccsc2)CC/C1=C/c1ccsc1 | –
COc1ccc(C=C(C#N)C#N)cc1Br | –
O=C(Nc1ccc(Cl)cc1)c1ccc(CSc2ncccn2)cc1 | –
Cc1oc(-c2ccc(C(=O)NCCN3CCCC3)cc2)nc1CSc1ccc(Cl)cc1 | –
O=C(Nc1c(C(=O)N2CCOCC2)oc2ccccc12)c1cccs1 | -3.6
CCOC(=O)CC(=O)CSc1nc2c(sc(=S)n2-c2cccc(OC)c2)c2nc3ccccc3n12 | –
COc1cc2c(cc1OC)C(C)N(C(=O)c1c(-c3ccccc3)noc1C)CC2 (stereo unspecified) | –
O=C(N/N=C/c1ccccc1C(=O)O)c1ccc([N+](=O)[O-])o1 | –
O=S(=O)(c1ccccc1)c1nc(Cc2ccccc2)oc1NCc1ccccc1 | –
CCOC(=O)c1sc2nc(C)nc(N3CCc4ccccc4C3)c2c1C | –
N#C/C(=C/c1ccc(-c2cccc(C(F)(F)F)c2)o1)c1ccc(C(=O)O)cc1 | –
CC(=O)O/C(=C\c1cn(C(C)=O)c2ccccc12)C(=O)O | –
SMILES | Ba CapD inh
COC(=O)C1=CN(N(C(C)=O)C(C)=O)C(=O)CC1 | -9.2
O=c1oc(-c2cc3ccccc3s2)ns1 | –
COc1ccc(/C=N/NC(=O)c2ccncc2)cc1 | –
C(=N\n1cnnc1)/c1ccccc1 | –
CN1CCN(Cc2ccc(O)c3ncccc23)CC1 | -4.8
COc1ccc(C2c3sc(=O)[nH]c3SC3C(=O)N(c4ccccc4)C(=O)C32)cc1 (stereo unspecified) | –
Cc1cccc(NC(=O)C2CCCCC2)c1C(=O)O | -2
Cc1nn(CCCC(=O)N2CCCCC2)c(=O)c2c1sc1ccccc12 | –
